TTR transcr act: TTR transcription activators in neuroblastoma reporter cells, primary screen, cell-based, luminescence, SH-SY5Y, TTR promoter Gaussia luciferase | 100% = recombinant luciferase protein wells | activation, % at 16.7 µM | 92,000 tested, 1.3% active;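 active = activation above the mean of all tested compounds plus 3 SD, cut at about 9.5% in these data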;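 also: cells exposed to compounds for one day before reading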
TTR inh HuH7: TTR promoter reporter inhibitors in hepatoma cells, counter-screen for TTR transcription activator project, cell-based, luminescence, HuH7 hepatoma. AID 1117279, 2014. inhibition, % at 16.7 µM. shares compounds with TTR transcr act. 1,100 tested, 4% active. HuH7 TTR promoter-Gaussia luciferase reporter;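 active = average inhibition above the solvent-only control wells' mean plus 3 SD, cut at about 15% in these data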;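 also: inhibitors lower well luminescence so higher value means more inhibition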
TTR act confirm: TTR transcription activators, retest, confirmation, cell-based, luminescence, SH-SY5Y, triplicate. activation, % at 16.7 µM. shares compounds with TTR transcr act. SHSY5Y TTR promoter Gaussia luciferase; 100% = purified Lucia enzyme wells, no cells. 1,100 tested, under 10 active;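 active = mean activation above a set limit taken from the earlier primary screen, cut at about 11% in these data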
Large screens that a line does not name were inactive (follow-up assays come after a bar, where shown). The sample as a whole holds a higher share of hits than the screen did.

OCCN1CCN(C(=S)Nc2ccc(Oc3ccccc3)cc2)CC1	none
O=S(=O)(c1ccccc1Oc1ccc(Cl)cc1Cl)N1CCCCC1	none
O=C(CSc1nnc(CNC(=O)c2c(F)cccc2F)o1)Nc1ccc2c(c1)OCCO2	TTR transcr act 11 | TTR inh HuH7 inactive | TTR act confirm inactive
O=[N+]([O-])c1ccccc1O[C@@H]1O[C@H](CO)[C@H](O)[C@H](O)[C@H]1O	none
COc1ccc2cc(CCN3C(=O)c4ccccc4C3=O)c(=O)[nH]c2c1	none
COC(C(=O)NC1CC1)c1ccccc1 (stereo not drawn)	none
CCc1cccc(NS(=O)(=O)c2ccc3c(c2)NC(=O)CC(=O)N3)c1	none
CN(C)c1cc(Nc2ccc(O)cc2)c([N+](=O)[O-])c2nonc12	none
CC(C)c1cc(-c2n[nH]c(=S)n2Cc2ccccc2)cs1	TTR transcr act 11 | TTR inh HuH7 inactive | TTR act confirm inactive
O=C(COc1c(Cl)cc(Cl)cc1Cl)N/N=C/c1ccc[nH]1	none
Cc1cc(C)n2nc(C(=O)OCC(=O)Nc3ccc4c(c3)OC(F)(F)O4)nc2n1	none
COc1cc(OC)c2c(C)cc(=O)oc2c1C(CCN1CCN(c2ccccc2)CC1)c1ccc2c(c1)OCO2 (stereo not drawn)	none
O=[N+]([O-])c1ccc(Cn2cc(-c3cccc(C(F)(F)F)c3)nn2)cc1	none
COC(=O)c1cc(Br)c(=O)n(-c2ccccc2F)c1	none
CC(=O)N(CCC1(C(C)C)CCOC(C)(C)C1)Cc1ccco1 (stereo not drawn)	none
COc1ccc(OCCSc2nc(C)nc3ccccc23)cc1	none
CCc1nc2c(OCC=C(C)C)cccn2c1N(C)C(=O)c1ccccc1F	none
Cc1cccc(C)c1NC(=O)CN(C)C(=O)/C=C/c1cccs1	none
Cc1ccc2nc(NC(=O)[C@H](C)N3C(=O)C4CC=CCC4C3=O)sc2c1 (stereo partly drawn)	none
O=C(CCCCCN1C(=O)[C@@H]2Cc3ccccc3CN2C1=O)Nc1ccccc1F	TTR transcr act 11 | TTR inh HuH7 inactive | TTR act confirm inactive
O=C(COC(=O)c1ccc2ccccc2c1O)Nc1ccccc1	none
Cc1cc(-c2cc(-c3ccc(Cl)cc3)on2)nc(NC2CCCC2)n1	TTR transcr act 9.8 | TTR inh HuH7 inactive | TTR act confirm inactive
NC(=O)c1ccccc1NC(=O)CSc1nc2c(c(=O)[nH]1)CCCC2	none
Cc1c(Br)c(C(F)(F)F)nn1CC(=O)NCc1ccco1	none
Cc1ccc(C(=O)Nc2cc3c(oc2=O)CCCC3=O)cc1	TTR transcr act 28 | TTR inh HuH7 inactive | TTR act confirm inactive
CCC(C)N1C(=O)c2ccccc2C1C(=O)NC1CCCCCC1 (stereo not drawn)	TTR transcr act 15 | TTR inh HuH7 inactive | TTR act confirm inactive
COC(=O)[C@@H]1C[C@H]1[C@@H](NS(=O)(=O)c1ccccc1)c1ccccc1	TTR transcr act 10.0 | TTR inh HuH7 inactive | TTR act confirm inactive
O=C(CCS(=O)(=O)c1ccc(Cl)cc1)N1CCN(c2ccc(F)cc2)CC1	none
CCOC(=O)NC(CC(=O)O)c1ccc(OCC)cc1 (stereo not drawn)	none
CC(NC(=O)Cn1nc(C(F)(F)F)c2c1CCC2)c1ccccc1 (stereo not drawn)	none
CN1/C(=C/C2CC(=O)N(c3cccc4ccccc34)C2=O)C(C)(C)c2ccccc21 (stereo not drawn)	none
CC(=O)N1CN(C2CCS(=O)(=O)C2)Cc2c1sc1c2CCCC1 (stereo not drawn)	none
COc1cccc(N2C(=O)C3NN=C(C(=O)CN4C(=O)c5ccccc5C4=O)C3C2=O)c1 (stereo not drawn)	TTR transcr act 18 | TTR inh HuH7 inactive | TTR act confirm inactive
COc1ccc(C(=O)NC2CCCc3c2cnn3-c2cc(F)cc(F)c2)c(OC)c1OC (stereo not drawn)	TTR transcr act 13 | TTR inh HuH7 29 | TTR act confirm inactive
O=c1c2ccccc2oc2ccc(NCCCn3ccnc3)cc12	none
C=CCn1c(CNC(=O)c2ccco2)nnc1SCC(=O)Nc1cccc(F)c1	none
O=C(CCCOc1ccc(Cl)cc1Cl)NCc1ccncc1	none
COCCN1C(=O)CCC1(C)C(=O)NC(C)(C)C (stereo not drawn)	none
CCCCn1nnnc1C1(C)CCC(=O)N1Cc1cccs1 (stereo not drawn)	none
Cc1ccc(N2C(=O)[C@@H]3C(C(=O)CN4C(=O)c5ccccc5C4=O)=NN[C@@H]3C2=O)c(C)c1	none
Cc1ccc(S(=O)(=O)Nc2ccc3c(c2)OCCO3)cc1C	none
CCOC1=C2CN(S(=O)(=O)c3ccc(C)cc3)[C@H](c3ccccc3)C[C@@H]2N(S(=O)(=O)c2ccc(C)cc2)[C@H](c2cccc(C)c2)C1	none
Cc1ccc(C(=O)NCCNC(=O)c2ccc(C)nc2)cc1	none
NS(=O)(=O)c1cccc(NC(=O)c2ccc(NS(=O)(=O)c3cccc([N+](=O)[O-])c3)cc2)c1	none
O=C(N/C(=C/c1cccnc1)C(=O)N1CCOCC1)c1ccccc1F	TTR transcr act 20 | TTR inh HuH7 inactive | TTR act confirm inactive
CC(C)[C@@H]1C=C(C(=O)O)O[C@H](OCCCCO)C1	none
COc1cc(-n2c(-c3ccccc3)n[nH]c2=S)c(OC)cc1Cl	none
O=C(NCc1ccncc1)c1cc(-c2ccc(Cl)cc2)oc1C(F)(F)F	none

Screens as filed in PubChem.
